The values that follow come from PubChem BioAssay.

Calls of active or inactive are those of the source.

Assay [1] is described as follows: binders of probe aFSTL3 on microarray, primary screen, stem cell growth factor project, biochemical, small-molecule microarray, fluorescence 635/667 (AID 1064).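 Also: measures binding of the biotinylated anti-FSTL3 antibody to printed compounds.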 As to conditions: higher = more signal.
Assay [2] can be described thus: binders from COS7 lysate, DM2A8 probe, primary screen, torsin A project, cell lysate, small-molecule microarray, fluorescence 635/667 (AID 1065). The note with it: higher = more signal, COS7 lysate expressing mutant human TOR1A.
Assay [3] in a line: binders of probe aFGF2 on microarray, primary screen, stem cell growth factor project, biochemical, small-molecule microarray, fluorescence 635/667 (AID 1067).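 Also: measures binding of biotinylated aFGF2 protein to printed compounds on slides; z-score merges feature fluorescence and signal-to-noise across triplicate slides.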 As to conditions: higher = more signal.
Assay [4] in a line: binders of probe aFGF10 on microarray, primary screen, stem cell growth factor project, biochemical, small-molecule microarray, fluorescence 635/667 (AID 1071).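 Also: score merges 667 nm spot intensity and signal to noise from triplicate slides.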 The note with it: higher = more signal.
The target of assay [5] is Neurogenic locus notch homolog protein 2 (Homo sapiens) (UniProt Q04721). Put plainly: Notch2 binders on small-molecule microarrays, primary screen, biochemical, small-molecule microarray, 635 nm fluorescence, stem cell growth factors (AID 1073). As to conditions: Notch2 binding, higher = more signal.
In assay [6] the target is Pro-neuregulin-1, membrane-bound isoform (Homo sapiens) (UniProt Q02297). Put plainly: NRG1 binders on small-molecule microarrays, primary screen, psychiatric disease protein project, biochemical, small-molecule microarray, fluorescence 635/667 (AID 1075).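 Also: score combines 667 nm spot fluorescence with signal to noise.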 The note with it: NRG1 binding, 635 nm fluorescence, higher = more signal.
Sequence of Pro-neuregulin-1, membrane-bound isoform (Homo sapiens) (Q02297 whole entry, looked up, the tested form may be a part, canonical isoform): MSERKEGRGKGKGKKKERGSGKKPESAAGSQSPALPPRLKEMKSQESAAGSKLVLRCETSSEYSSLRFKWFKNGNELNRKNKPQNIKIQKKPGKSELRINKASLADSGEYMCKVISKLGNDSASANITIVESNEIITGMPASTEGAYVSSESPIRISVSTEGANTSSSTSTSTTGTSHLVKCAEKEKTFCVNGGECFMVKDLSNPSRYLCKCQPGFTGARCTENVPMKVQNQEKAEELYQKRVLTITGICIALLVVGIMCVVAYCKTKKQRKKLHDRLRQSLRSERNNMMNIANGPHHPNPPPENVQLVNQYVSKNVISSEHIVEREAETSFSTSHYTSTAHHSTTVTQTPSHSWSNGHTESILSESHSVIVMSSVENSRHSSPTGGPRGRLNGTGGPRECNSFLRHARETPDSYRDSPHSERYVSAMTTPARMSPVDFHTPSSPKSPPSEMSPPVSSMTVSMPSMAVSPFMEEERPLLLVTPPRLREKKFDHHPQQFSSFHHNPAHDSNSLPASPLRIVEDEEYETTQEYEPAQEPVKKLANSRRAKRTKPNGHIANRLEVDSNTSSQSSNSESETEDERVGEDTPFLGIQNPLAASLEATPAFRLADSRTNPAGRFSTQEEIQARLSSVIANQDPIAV
The subject of assay [7] is Neuregulin-1 EGF-like domain. Put plainly: binders of neuregulin-1 EGF-like domain, primary screen, biochemical, small-molecule microarray, 635 nm fluorescence (AID 1081).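 Also: binding of the protein to compounds printed on small-molecule microarray slides.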 As to conditions: small-molecule microarray binding, higher = more signal.
Assay [8] can be described thus: FRG1 promoter luciferase signal modulators, primary screen, FRG1 inhibition for FSHD, cell-based, C2C12 myotubes, firefly/Renilla luciferase, luminescence (AID 1084). As to conditions: higher = more signal, called active from +8 up or from −8 down.
Assay [9] is described as follows: binders of probe aFST on microarray, primary screen, stem cell growth factor project, biochemical, small-molecule microarray, fluorescence 635/667 (AID 1086).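 Also: score merges 667 nm fluorescence with signal-to-noise of each printed compound spot.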 The note with it: higher = more signal.
Assay [10] can be described thus: binders of probe aHhip on microarray, primary screen, stem cell growth factor project, biochemical, small-molecule microarray, fluorescence 635/667 (AID 1087).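 Also: score merges spot fluorescence at 667nm with spot signal to noise ratio.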 The note with it: higher = more signal.
The test system of assay [11] is PRMT1 (protein arginine N-methyltransferase 1). Description: PRMT1 binders on small-molecule microarrays, primary screen, biochemical, small-molecule microarray, 635 nm fluorescence (AID 1088).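 Also: binding of Prmt1 protein to compounds spotted on small-molecule microarray slides.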 As to conditions: small-molecule microarray binding, higher = more signal.
Assay [12] is described as follows: yeast growth modulation, basal conditions, primary screen, YJM789 clinical isolate, OD600, 24 h (AID 1089).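 Also: growth of clinical yeast isolate S. cerevisiae YJM 789 seeded 1000 cells per well; test concentration not given here.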 The note with it: S. cerevisiae YJM789 growth, higher = more signal, called active from +8 up or from −8 down.
Assay [13] is described as follows: fission yeast growth modulation, primary screen, strain 972, OD600, 24 h, no modulator (AID 1090).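 Also: basal condition with compound alone and no growth modifier present; test concentration not given here.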 As to conditions: S. pombe 972 growth, higher = more signal, called active from +8 up or from −8 down.
Assay [14] can be described thus: S. cerevisiae growth modulation with rapamycin, primary screen, strain BY4716, OD600, 96 h (AID 1091). Also: test concentration not given here. As to conditions: higher = more signal, called active from +8 up or from −8 down.
Assay [15] deals with Torsin-1A-interacting protein 2 (Homo sapiens) (UniProt Q8NFQ8). Description: LULL1 binders on small-molecule microarray, primary screen, cell lysate, human LULL1 lysate, 635/667 nm fluorescence (AID 1092).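 Also: probe is lysate of COS7 cells overexpressing human LULL1; score merges per-feature 667 nm fluorescence with signal-to-noise.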 The note with it: hLULL1 lysate binding, 635 nm fluorescence, higher = more signal.
Sequence of Torsin-1A-interacting protein 2 (Homo sapiens) (Q8NFQ8 whole entry, looked up): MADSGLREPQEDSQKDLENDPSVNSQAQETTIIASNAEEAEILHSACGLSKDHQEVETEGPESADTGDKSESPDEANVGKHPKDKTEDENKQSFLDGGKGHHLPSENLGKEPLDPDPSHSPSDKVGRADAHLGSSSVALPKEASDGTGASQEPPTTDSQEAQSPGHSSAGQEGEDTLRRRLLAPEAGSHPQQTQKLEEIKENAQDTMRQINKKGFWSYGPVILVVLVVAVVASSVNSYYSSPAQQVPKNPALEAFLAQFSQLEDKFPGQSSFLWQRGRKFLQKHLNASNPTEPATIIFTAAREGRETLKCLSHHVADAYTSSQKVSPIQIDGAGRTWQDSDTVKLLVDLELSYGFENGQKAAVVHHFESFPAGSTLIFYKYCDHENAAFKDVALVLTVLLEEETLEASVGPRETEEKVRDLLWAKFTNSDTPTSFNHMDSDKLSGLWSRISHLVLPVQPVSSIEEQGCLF
Assay [16] in a line: E. coli growth modulation, two-sided OD650, primary screen, E. coli filamentation project, strain DRC41, 24 h (AID 1093).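 Also: MC1000 strain lacking acrAB efflux and sulA so SOS filamentation is blocked; test concentration not given here.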 The note with it: OD650, 24 h, higher = more signal, called active from +8 up or from −8 down.
Assay [17] is described as follows: small-molecule microarray binders of probe aLefty2, primary screen, biochemical, biotinylated probe, 635/667 nm fluorescence (AID 1094).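 Also: score merges spot fluorescence near 667 nm with spot signal-to-noise ratio.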 The note with it: higher = more signal.
The test system of assay [18] is Noggin (protein binding on small-molecule microarray). Put plainly: Noggin binders on small-molecule microarray, primary screen, biochemical, 635/667 nm fluorescence (AID 1095).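 Also: score merges 667 nm feature fluorescence with signal to noise over triplicate slides.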 As to conditions: 635 nm fluorescence, higher = more signal.
For assay [19], the target named is Neurogenic locus notch homolog protein 3 (Homo sapiens) (UniProt Q9UM47). Description: NOTCH3 binders on small-molecule microarray, primary screen, biochemical, 635/667 nm fluorescence (AID 1096). The note with it: NOTCH3 binding, 635 nm fluorescence, higher = more signal.
Sequence of Neurogenic locus notch homolog protein 3 (Homo sapiens) (Q9UM47 whole entry, looked up): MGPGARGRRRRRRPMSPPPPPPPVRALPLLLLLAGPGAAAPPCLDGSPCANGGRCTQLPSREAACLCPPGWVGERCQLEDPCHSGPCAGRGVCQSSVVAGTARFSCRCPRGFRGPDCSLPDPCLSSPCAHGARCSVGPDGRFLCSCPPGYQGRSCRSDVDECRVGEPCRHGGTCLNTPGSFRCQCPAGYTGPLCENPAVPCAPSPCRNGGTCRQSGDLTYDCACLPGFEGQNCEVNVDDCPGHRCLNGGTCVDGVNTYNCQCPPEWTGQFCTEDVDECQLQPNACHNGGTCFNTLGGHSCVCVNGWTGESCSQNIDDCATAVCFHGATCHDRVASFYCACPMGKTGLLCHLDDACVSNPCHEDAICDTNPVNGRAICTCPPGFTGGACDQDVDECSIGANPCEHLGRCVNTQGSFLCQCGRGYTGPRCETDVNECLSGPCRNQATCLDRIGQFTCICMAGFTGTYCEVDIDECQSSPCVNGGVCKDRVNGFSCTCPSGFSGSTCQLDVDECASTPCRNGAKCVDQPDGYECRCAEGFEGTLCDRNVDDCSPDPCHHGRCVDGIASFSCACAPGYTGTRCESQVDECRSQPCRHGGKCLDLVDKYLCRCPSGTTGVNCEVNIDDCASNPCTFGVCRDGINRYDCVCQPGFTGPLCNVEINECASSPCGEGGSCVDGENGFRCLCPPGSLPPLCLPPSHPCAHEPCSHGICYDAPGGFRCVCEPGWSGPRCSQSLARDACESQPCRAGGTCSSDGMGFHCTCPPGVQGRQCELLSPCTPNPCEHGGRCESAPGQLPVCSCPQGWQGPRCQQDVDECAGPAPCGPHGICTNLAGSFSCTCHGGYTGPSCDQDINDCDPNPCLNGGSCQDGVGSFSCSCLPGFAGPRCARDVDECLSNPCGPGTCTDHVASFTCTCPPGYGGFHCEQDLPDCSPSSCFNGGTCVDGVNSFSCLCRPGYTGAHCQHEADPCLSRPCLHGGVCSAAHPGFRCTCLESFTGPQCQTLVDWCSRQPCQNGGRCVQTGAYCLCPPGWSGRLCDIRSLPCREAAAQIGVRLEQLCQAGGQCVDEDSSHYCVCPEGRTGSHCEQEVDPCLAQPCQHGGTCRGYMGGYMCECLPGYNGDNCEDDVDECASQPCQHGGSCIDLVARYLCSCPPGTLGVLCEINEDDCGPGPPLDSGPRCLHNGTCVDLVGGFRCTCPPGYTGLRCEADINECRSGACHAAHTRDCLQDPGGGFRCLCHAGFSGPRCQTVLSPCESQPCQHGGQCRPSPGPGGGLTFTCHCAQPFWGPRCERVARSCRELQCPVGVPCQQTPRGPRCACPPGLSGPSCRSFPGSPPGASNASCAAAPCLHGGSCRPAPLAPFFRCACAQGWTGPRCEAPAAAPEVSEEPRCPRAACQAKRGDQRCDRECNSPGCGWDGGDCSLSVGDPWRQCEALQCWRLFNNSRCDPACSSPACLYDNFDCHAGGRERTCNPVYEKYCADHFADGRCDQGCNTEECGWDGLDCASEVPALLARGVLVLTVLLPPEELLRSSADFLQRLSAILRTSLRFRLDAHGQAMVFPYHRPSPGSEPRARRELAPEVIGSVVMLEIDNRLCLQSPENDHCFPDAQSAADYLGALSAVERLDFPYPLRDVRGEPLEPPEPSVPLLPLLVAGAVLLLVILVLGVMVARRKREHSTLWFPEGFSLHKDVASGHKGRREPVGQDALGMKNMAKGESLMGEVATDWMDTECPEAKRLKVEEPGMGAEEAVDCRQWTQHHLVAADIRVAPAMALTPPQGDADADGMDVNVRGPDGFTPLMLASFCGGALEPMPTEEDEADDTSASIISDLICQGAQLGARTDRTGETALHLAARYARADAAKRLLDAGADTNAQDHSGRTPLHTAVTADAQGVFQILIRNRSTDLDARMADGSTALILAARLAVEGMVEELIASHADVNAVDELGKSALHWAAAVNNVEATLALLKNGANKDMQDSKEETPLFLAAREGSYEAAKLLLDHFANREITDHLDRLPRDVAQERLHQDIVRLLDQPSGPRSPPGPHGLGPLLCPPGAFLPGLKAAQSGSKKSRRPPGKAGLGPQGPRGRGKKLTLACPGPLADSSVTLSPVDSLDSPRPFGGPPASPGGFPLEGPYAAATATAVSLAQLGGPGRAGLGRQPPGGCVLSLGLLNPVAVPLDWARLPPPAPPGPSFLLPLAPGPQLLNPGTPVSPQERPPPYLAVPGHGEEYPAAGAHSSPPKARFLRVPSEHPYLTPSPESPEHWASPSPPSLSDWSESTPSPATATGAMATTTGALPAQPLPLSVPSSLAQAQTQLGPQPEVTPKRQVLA
The nature of assay [20]: small-molecule microarray binders of probe aEGFR, primary screen, biochemical, biotinylated probe, 635/667 nm fluorescence (AID 1097).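 Also: probe is a biotinylated anti-EGFR antibody binding compounds printed on slides; score combines fluorescence near 667 nm and signal to noise of each spot.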 The note with it: higher = more signal.

As for `CC(C)(C)N1C(=O)[C@H]2[C@H]3[C@H](O)[C@H](O)CC(=NNC(=O)OCc4ccccc4)[C@H]3CC[C@H]2C1=O`, the composite z-score in assay [1] is -0.642; in assay [2], 0.0714; in [3], -0.0684; in [4] it was 0.559; in assay [5], 0.389; in assay [6], 0.26. The composite z-score in assay [7] was 0.748; in [9] it was -0.0777; in assay [10] it was -0.169; in assay [11] it was 1.3; in assay [15], 1.39; in assay [17] it was -0.191. The composite z-score is 0.683 in assay [18], 0.4 in assay [19] and -0.0051 in assay [20]. For the same molecule, the z-score in assay [8] was -0.0034 (inactive); in [12], 0.272 (inactive); in assay [13], -1.49 (inactive); in assay [14] it was -0.391 (inactive); in assay [16], 0.0955 (inactive).
On to `COC(=O)CC=C[C@@H](C)[C@@H](C=NOC(C)CN1CCCCc2nc(C)c(C)cc21)OC` (stereo not given in full), for which the composite z-score was -0.0416 in [1]; 2.43 in assay [2]; -0.175 in assay [3]; -0.425 in [4]; -0.229 in [5]; 0.33 in assay [6]. For the same molecule, the composite z-score in assay [7] is 0.987; in [9] it was 0.286; in assay [10] it was -0.206; in assay [11], 1.24; in assay [15], 1.24; in assay [17], -0.0063. In addition, the composite z-score in assay [18] was found to be 0.946; in assay [19], 0.234; in assay [20], 0.0282. In addition, the z-score was 0.739 (inactive) in [8]; -0.793 (inactive) in assay [12]; -0.472 (inactive) in [13]; -0.906 (inactive) in [14]; -0.123 (inactive) in assay [16].
For `C#CCCCON=C1C[C@@H](O)[C@@H](O)[C@@H]2[C@@H]3C(=O)N(C4CCCCC4)C(=O)[C@@H]3CC[C@@H]12`, the composite z-score was 0.835 in [1]; 0.0616 in assay [2]; -0.115 in [3]; -0.0372 in [4]; 0.766 in assay [5]; 0.846 in assay [6]. For the same molecule, the composite z-score is 0.565 in [7]; -0.0386 in [9]; 0.312 in assay [10]; 0.335 in assay [11]; 1.01 in assay [15]; -0.118 in [17]. Further, the figures for the composite z-score in [18], in [19] and in [20] were 0.454, 0.358 and -0.0409, respectively. In addition, the z-score in assay [8] was 0.287 (inactive); in [12], -1.83 (inactive); in assay [13], -1.61 (inactive); in assay [14], -1.07 (inactive); in assay [16], 0.862 (inactive).
`CO[C@@H]1COC(=O)[C@H](COCc2ccccc2)NC(=O)CC=C[C@@H](C)[C@H](OC)COC(=O)[C@@H](C)NC(=O)CC=C[C@H]1C`: the composite z-score was -0.459 in assay [1]; 1.36 in assay [2]; -0.191 in assay [3]; -0.632 in [4]; -0.45 in assay [5]; -0.637 in assay [6]. For the same molecule, the composite z-score is -0.826 in assay [7]; -0.0711 in [9]; 0.0139 in assay [10]; 1.39 in assay [11]; -1.07 in assay [15]; -0.147 in [17]. The composite z-score in [18] is 1.16; in assay [19], -0.0488; in [20] it was -0.166. Further, the z-score in [8] was 0.696 (inactive); in assay [12], 0.203 (inactive); in assay [13], -0.536 (inactive); in assay [14], 0.55 (inactive); in assay [16], 1.52 (inactive).
In the case of `CO[C@@H]1COC(=O)CC=C[C@H](C)[C@H](OC)COC(=O)[C@@H]2CCCN2C(=O)CC=C[C@H]1C`, the composite z-score was -0.811 in assay [1]; 1.74 in assay [2]; -0.196 in assay [3]; 0.0967 in [4]; -0.271 in assay [5]; -0.285 in [6]. The composite z-score in assay [7] is 0.158; in [9] it was 0.0991; in assay [10] it was -0.166; in assay [11] it was 0.684; in [15], -0.722; in assay [17] it was -0.225. For the same molecule, the composite z-score in assay [18] is 1.78; in [19] it was -0.128; in [20] it was 0.153. Besides, the z-score was -0.331 (inactive) in [8]; 0.0396 (inactive) in assay [12]; -0.719 (inactive) in assay [13]; -0.249 (inactive) in assay [14]; 0.127 (inactive) in assay [16].
